High-throughput results (PubChem BioAssay)
Compounds with a hit are over-represented: about 4% of the library has one in this group of screens.
p53null 39C tox – p53 null cell cytotoxicity, nonpermissive temperature; H1299 p53-null (neo) cells, 39C, ATPlite viability, 24 h; Potency, µM (titrated, usually from 46.1 µM), actives largely listed as cytotoxic; actives 0.97% (n = 55,000); AID 904; further: nearly all actives have a fitted effect of over 50% in size
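Following overnight plating at 37C (600 cells/well), H1299-neo or H1299-p53A138V cells are dosed up to 46 uM. Incubation lasts 24 hr at 39C before ATP detection.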
GALC G270D up – raises human GALC G270D mutant activity in cells | AID 1159614 | actives 0.1% (n = 45,000) | Potency, µM (titrated, usually from 57.5 µM), usual class: activators | 145M-Twi-hGALC-G270D cells (Twitcher mouse brain line with human GALC G270D), HMU-beta-Gal fluorescence, 48 h; further: nearly all actives have a fitted effect of over 65% in size
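Live 145M-Twi cells (Twitcher mouse brain-derived, GALC-null) stably expressing human GALC-G270D, with a wild-type GALC line, were compound-treated. Residual GALC activity was then read as fluorescence from 0.1 mM final HMU-β-gal at pH 5.2; higher signal means activation.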
p53null 32C tox – selectivity test: cytotoxicity in p53 null cells, permissive temperature; H1299-neo p53 null cells, ATP luminescence, 24 h, 32C; Potency, µM (titrated, usually from 46.1 µM), hits mostly cytotoxic; actives 0.62% (n = 55,000); AID 903; further: nearly all actives have a fitted effect of over 55% in size
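AC50 values derive from Hill modelling of qHTS concentration-response data (up to 46 uM) in H1299-neo cells. Cells were treated 24 h at 32C following overnight attachment at 37C; viability was read as cellular ATP.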
OvCa metastasis – inhibitors of ovarian cancer cell adhesion and invasion in omental model. AID 1963576. actives 0.1% (n = 46,000). Potency, µM (top dose mostly 45.8 µM), most hits filed as inhibitors. SKOV3ip1-GFP adhesion/invasion on 3D omental model, fluorescence; further: nearly all actives have a fitted effect of over 65% in size
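Adhesion/invasion was scored as fixed GFP-labeled SKOV3ip1 cell counts (488/509 nm), normalized to DMSO and tomatine controls. Cancer cells in serum-free medium, with four compound doses (0.36-46 umol/L), sat 2 hr at RT then 16 hr at 37 C on a 48 hr fibroblast/mesothelial/ECM culture.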
NTMT1 inhibitor – blocks human N-terminal methyltransferase 1 activity. NTMT1 MTase-Glo SAH luminescence, purified enzyme. Q9BV86. actives 2.5% (n = 59,000). Potency, µM (titrated, usually from 114 µM), most hits filed as inhibitors; further: nearly all actives have a fitted effect of over 65% in size
GPR32 ag – agonists of human resolvin D1 receptor DRV1 (GPR32) | O75388 | CHO-K1 GPR32 beta-arrestin PathHunter luminescence, 90 min; zero percent set by DMSO-only wells | activation, % at 76.9 µM | actives 2.5% (n = 48,000) | AID 1346428;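 active means activation of at least 60% and not above a set upper limit, about 1 call in 100 departs from these limits; inconclusive means activation of 40% to 60%, or above that upper limit; inactive means activation under 40%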
Target sequence (O75388 whole entry, looked up): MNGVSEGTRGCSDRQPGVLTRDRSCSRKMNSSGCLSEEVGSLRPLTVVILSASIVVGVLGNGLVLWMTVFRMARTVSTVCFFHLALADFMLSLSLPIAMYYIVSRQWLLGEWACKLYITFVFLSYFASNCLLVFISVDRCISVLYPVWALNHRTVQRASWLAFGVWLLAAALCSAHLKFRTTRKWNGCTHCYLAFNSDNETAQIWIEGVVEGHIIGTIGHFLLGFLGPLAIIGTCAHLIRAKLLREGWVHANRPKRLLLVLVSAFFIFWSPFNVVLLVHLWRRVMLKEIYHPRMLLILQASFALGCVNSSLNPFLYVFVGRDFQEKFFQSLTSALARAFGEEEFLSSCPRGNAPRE
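Agonism was scored by beta-Gal fragment complementation (chemiluminescent read, 1 h detection at ambient temperature) reporting beta-arrestin binding to GPR32 in engineered CHO-K1 cells. Compound treatment lasted 90 min at 37 C, normalized to a DMSO basal control.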
Numbers stand for hits; - = inactive; ? = inconclusive; . = no result given; ! = repeats disagree. Unless noted, the call rests on the fitted dose curve; in most records, active means well fitted curve in the direction sought with a large enough effect; inconclusive means small, poorly fitted or top-dose-only effect, or another doubt; inactive means no such curve, though single readings can be large; an effect the other way counts as inactive or inconclusive.

SMILES	p53null 39C tox	GALC G270D up	p53null 32C tox	OvCa metastasis	NTMT1 inhibitor	GPR32 ag
CCc1nnc(NC(=O)c2nc(S(=O)(=O)Cc3cccc(C)c3)ncc2Cl)s1	?	-	-	13µM	-	-
Cc1nnc(N2CCCC(C(=O)NCc3ccccc3)C2)c2nn(-c3ccccc3)c(C)c12 (stereo unspecified)	-	-	-	-	-	-
O=C1CCCC2=C1C(c1cccc(Cl)c1)N=C(Nc1nc3ccccc3o1)N2 (stereo unspecified)	.	.	.	.	-	.
Cc1cccc(C)c1NC(=O)C1CCN(S(=O)(=O)c2cccc3nsnc23)CC1	-	-	-	-	-	-
CC(=O)N1c2ccc(S(=O)(=O)N3CCN(c4cccc(Cl)c4)CC3)cc2CC1C (stereo unspecified)	-	-	-	-	-	-
COc1ccc(-n2c(SCC(=O)N3CCc4ccccc43)nc3c([nH]c4ccccc43)c2=O)cc1	-	-	-	-	-	110
CC(=O)c1cc(-c2ccc(F)cc2)n(CCC(=O)NCc2ccccc2C)c1C	-	.	-	-	.	-
Clc1cccc(-n2ncc3c(NCCCN4CCOCC4)ncnc32)c1	-	-	-	?	50.1µM	84.6
O=C(Nc1nc2ccc(F)cc2s1)c1nc(S(=O)(=O)Cc2ccccc2F)ncc1Cl	?	-	?	?	-	105
COc1ccc(CCNC(=O)CSc2cn(CCNC(=O)c3cccc(C(F)(F)F)c3)c3ccccc23)cc1OC	.	-	.	-	-	104.0
O=C(NCCc1ccccc1)c1ccc2c(c1)N(Cc1ccc(F)cc1Cl)C(=O)CS2	-	-	-	-	-	108
CC(Nc1nc(-c2ccccc2C(F)(F)F)nc2ccccc12)c1ccc(-c2cccc(C(F)(F)F)c2)cc1 (stereo unspecified)	.	.	.	.	-	.
CCN1C(=O)CC(C(=O)Nc2ccc(OC)cc2)SC1=Nc1ccc(C)c(C)c1 (stereo unspecified)	-	-	-	-	-	-
CC1=C(C(=O)O[C@@H]2O[C@H](COC3OCC(O)C(O)C3O)[C@@H](O)[C@H](O)[C@H]2O)C(C)(C)CCC1 (stereo partly specified)	.	.	.	.	-	.
C=CCc1ccc(O[C@@H]2O[C@H](CO[C@@H]3O[C@H](CO)[C@@H](O)[C@H](O)[C@H]3O)[C@@H](O)[C@H](O)[C@H]2O)c(O)c1	.	.	.	.	-	.
CC(C)c1ccc(NC(=O)C2(C)Cc3ccccc3C(=O)O2)cc1 (stereo unspecified)	-	-	-	-	-	79
CCOC(=O)c1cnc2ccc(OC)cc2c1NCCc1ccccc1	?	-	-	-	-	-
CC(=O)c1ccc(NS(=O)(=O)c2ccc3[nH]c4c(c3c2)CCCCCC4)cc1	-	-	-	-	-	73
Cc1ccc(NC(=O)CC2Oc3ccc(C)cc3NC2=O)c(C)c1 (stereo unspecified)	-	-	-	-	?	-
CCOc1ccc(CCNC(=O)c2cc3ccccc3n2C)cc1OCC	.	.	.	.	-	.
Cc1cc(O)c2ccccc2c1O	.	-	.	.	?	81
CCC(C)CCCCC(=O)N[C@@H](CCN)C(=O)NC(C(=O)N[C@H](CCN)C(=O)N[C@@H]1CCNC(=O)C([C@@H](C)O)NC(=O)[C@@H](CCN)NC(=O)[C@@H](CCN)NC(=O)[C@@H](CC(C)C)NC(=O)[C@H](Cc2ccccc2)NC(=O)[C@H](CCN)NC1=O)[C@@H](C)O (stereo partly specified)	.	.	.	-	?	.
CCCc1ncc(C[n+]2ccccc2C)c(N)n1	.	-	.	.	35µM	-
CCCCN(C)CCNC(=O)C1CCN(c2nc3ccc(CC)cc3s2)CC1	3.16µM	-	?	?	-	-
Cc1nnc(N2CCC(C(=O)NCCc3ccccc3)CC2)c2nn(-c3ccc(Cl)cc3)c(C)c12	?	-	-	-	-	-
SMILES	p53null 39C tox	GALC G270D up	p53null 32C tox	OvCa metastasis	NTMT1 inhibitor	GPR32 ag
COc1cc2c3c(n(CCCN4CCOCC4)c(=O)c2cc1OC)-c1cc2c(cc1C3=O)OCO2	.	.	.	.	-	.
C[C@@H]1C[C@@H](O)[C@@]2(CO)C(CO)=CCC[C@@H]2[C@@]12C[C@@H](c1ccoc1)OC2=O	.	.	.	.	-	.
CCCCCCCCCCCCCC[N+](C)(C)Cc1ccccc1	.	-	.	.	50µM	-
CN(C)CCn1nnnc1SCC1=C(C(=O)O)N2C(=O)[C@@H](NC(=O)Cc3csc(N)n3)[C@H]2SC1	.	-	.	.	-	-
CCC(=O)N1c2ccc(S(=O)(=O)N3CCN(c4ccccc4Cl)CC3)cc2CC1C (stereo unspecified)	-	-	-	-	89µM	-
C/C=C/C=C/C=C/C(=O)O[C@@H]1C=C(CO)C(O)(C(=O)O)[C@@]2(C)CCCC(C)(C)[C@H]12 (stereo partly specified)	.	.	.	.	-	.
COc1cc(C)c(/C=C/C(C)=C/C=C/C(C)=C/C(=O)O)c(C)c1C	.	.	.	.	79µM	.
Cc1ccc(-n2ncc3c(NCCc4ccccc4)ncnc32)cc1Cl	-	-	-	-	-	117
